The panel holds about 83,000 compounds, 20% with a hit somewhere; the sample as a whole holds those more often.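 Activity criterion: percent growth below 10, measured after cells in 96-well plates were exposed to a single compound concentration for 48 hours.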 Values without a mark were called inactive. Activity calls are given as the source filed them.

In the experiment the test system is M14 melanoma. Nature of the experiment: NCI-60 one-dose screen, 48 h (100 = growth as untreated, 0 = no growth, -100 = all killed). The conditions noted are these: 10 µM unless noted. As for the experimental part: Growth inhibition of the M14 human tumor cell line is measured as a screen for anti-cancer activity. Cells are grown in 96 well plates and exposed to the test compound for 48 hours. Compounds are tested at a single concentration, which is 10^-5 M for most compounds. The reported endpoint is percent growth (GI% or GIPRCNT), where numbers from 0 - 100% represent growth inhibition, and numbers from -100% - 0 represent cell death. For example, a value of 40 represents 60% growth inhibition. A value of 0 means no net growth occurred over the course of the experiment. A value of -40 indicates 40% of cells at the beginning of the experiment died by the end of the experiment. A value of -100 means all cells are dead at the end of the experiment.
NCI-60 Human Tumor Cell Lines Screen was performed using the standard one-dose NCI protocol, which is described in more detail at https://dtp.cancer.gov/discovery_development/nci-60/default.htm.
Compounds with GIPRCNT values below 10 were considered active. Activity score was based on GIPRCNT using the following formula: […]
Score is 0 for GIPRCNT values of 100 or above, 50 for GIPRCNT values of 0, and 100 for GIPRCNT values of -100.
`Cc1ccc(C(=O)NN2C(=O)CSC2c2ccc(Cl)cc2)cn1` (stereo not given): the growth is 97.8%.

`COc1ccc(-c2nnc(COc3ccc(Cl)cc3Cl)o2)cc1OC`: the growth is 45%.

Take `O=C(N/N=C/c1ccc(Cl)cc1)c1ccc(C(F)(F)F)nc1Nc1cccc(C(F)(F)F)c1`: the growth is 42.7%.

As for `COc1cc(/C=C/c2c(C(C)=O)c(C)nc3ccccc23)cc(OC)c1OC`, the growth was 25.9%.

In the case of `CCOC(=O)c1c(C)nc2c(c1N)CC(=O)N2Cc1ccc(F)cc1`, the growth is 94.8%.

Consider `COc1cc(/C=N/NC(=O)c2ccc(C)nc2)cc(OC)c1OC`, for which the growth was 108%.

Regarding `COc1cc(/C=C2\C(=O)Nc3ccc(Br)cc32)cc(OC)c1OC`, the growth is 79.2%.

`Cc1ccc(/C=C(\C#N)n2nc3cccc(F)c3n2)cc1`: the growth is 98.2%.

Turning to `CC(=O)c1ccc(Nc2nc(C(C)=O)c(C)s2)cc1`, the growth is 104%.

Consider `CCCCOc1ccc(/C=N/NC(N)=S)cc1`, for which the growth was 78%.

In the case of `Clc1ccc(C(/C=C/c2sc(Cl)nc2Cl)=N/Nc2cc(Cl)cc(Cl)c2)cc1`, the growth was 107%.

As to `c1ccc(-c2nc3sc(-c4ccccc4)cn3n2)cc1`, the growth is 86.7%.

Take `CCCCCCNC(=O)Oc1ccc(/C(=C(\C)c2ccc(Cl)cc2)c2ccc(OCCCN(C)C)cc2)cc1`: the growth is 76.7%.

Consider `CCOc1ccc2nc(SCc3nc4n(n3)S(=O)(=O)c3ccccc3N4C)sc2c1`, for which the growth is 5.88% (active).

With `CCS(=O)(=O)c1ncnc2nc[nH]c12`, the growth was 88.1%.

Regarding `CCN(CC)CCNC(=O)c1cn2ncnc(Oc3ccc(NC(=O)Nc4ccc(Cl)c(C(F)(F)F)c4)cc3)c2c1C`, the growth was -83.3% (active).

`O=C(Nc1ccc(Cl)cc1F)c1ccccc1O`: the growth was 46.4%.

As for `Cc1ccc(S(=O)(=O)N/N=C/C2(c3ccccc3)CC2)cc1`, the growth was 115%.

Turning to `COc1cc2cc(Oc3ccc(NC(=O)Nc4cccc(C(F)(F)F)c4)cc3)c(C)nc2cc1OCCN1CCOCC1`, the growth is 34.3%.

On to `COc1ccc(CN2c3ccccc3Sc3ccccc32)c(F)c1`, for which the growth was 11.2%.

In the case of `O=c1[nH]c2c(ccc3cnccc32)c2c1CCC2`, the growth was -77% (active).

Regarding `CCOC(=O)Nc1ccc(-c2nc(-c3cccc(OC)c3)c(-c3ccnc(Br)c3)[nH]2)cc1`, the growth is 36%.

Turning to `CNCCCNc1nc2ccccc2c2c(=O)c3cc(F)ccc3sc12`, the growth was -53.2% (active).

For the molecule `Cc1ccc(C(=O)N/N=C/c2cccc(Oc3ccccc3)c2)cn1`, the growth is 50%.

Regarding `Cc1cccc2c1S/C(=C/c1ccc([N+](=O)[O-])cc1)C2=O`, the growth was 98.2%.

As to `COc1ccc(-n2c(N)c(-c3nc4ccccc4[nH]3)cc(C#N)c2=O)cc1`, the growth is 109%.

Regarding `N#CC1=C(N)Oc2c(sc3c(Br)cccc23)C1c1ccc(Br)cc1` (stereo not given), the growth was -0.594% (active).

Regarding `COc1cc(C(=O)c2cnc(-c3cccc4[nH]ccc34)[nH]2)cc(OC)c1OC`, the growth is -6.97% (active).

`CCCCn1c(=O)c(-c2cc(-c3ccc(Cl)cc3)nc(-c3ccc(Cl)cc3)c2)cc2ccc(Cl)cc21`: the growth is 107%.

For the molecule `O=c1ccc(N=Nc2ccccc2)ccc1Cl`, the growth is 46.6%.

Take `Cc1c(C(=O)N[C@@H](Cc2ccccc2)C(=O)C(=O)NCc2ccc(F)cc2)[nH]c2ccccc2c1=O`: the growth was 103%.

`NCCCNc1nc2ccccc2c2c(=O)c3cc(OC(F)(F)F)ccc3sc12`: the growth is -26.4% (active).

Consider `Cc1ccc(-c2nn(C)c(=O)c3noc(-c4ccc(C)cc4)c23)cc1`, for which the growth is 21.6%.

Regarding `CCc1cccc2c1S/C(=C/c1ccc(Cl)cc1)C2=O`, the growth was 99.1%.

In the case of `Nc1nc2ccccc2c2c(=O)c3cc(F)ccc3sc12`, the growth is 99.6%.

Turning to `Nc1ccc(Sc2ccc([N+](=O)[O-])c3nonc23)cc1`, the growth is 88.7%.

Turning to `Cc1ccc(C(=O)N/N=C/c2cccc([N+](=O)[O-])c2)cn1`, the growth was 112%.

For `O=C(Nc1ccc(Br)cc1F)c1cc(Br)ccc1O`, the growth was 8.04% (active).

Turning to `COc1ccc(-c2nc3sc(-c4ccc(Cl)cc4)cn3n2)cc1`, the growth was 91.1%.

`c1ccc(Cc2nn3cc(-c4ccccc4)nc3s2)cc1`: the growth was 90.3%.

Values taken from PubChem BioAssay (NCI).
